A word on the AC50: it is the concentration at which the activity in the assay is half-maximal.

For 3 compounds, outcome and AC50 results are on record in PubChem BioAssay (EPA / NIEHS).

Read-out in assay [1]: TIMP metallopeptidase inhibitor 1 (TIMP1), TIMP1 (gene 7076)
As to the kind of experiment: BSK_hDFCGF_TIMP1: BioMAP Diversity Plus: hDFCGF Assay for TIMP metallopeptidase inhibitor 1 (TIMP1) Biomarker Activity (AID 2283062). Particulars: primary human foreskin fibroblasts; actives raise or lower the signal. The method in brief: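 Primary human foreskin fibroblasts in the hDFCGF system were dosed with compound for 24 h, then TIMP-1 was measured by ELISA. Activity was fitted bidirectionally relative to DMSO control; parallel SRB staining assessed cytotoxicity.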

Read-out in assay [2]: Monokine induced gamma interferon (MIG), CXCL9 (gene 4283)
The experiment in a line: BSK_hDFCGF_MIG: BioMAP Diversity Plus: hDFCGF Assay for Monokine induced gamma interferon (MIG) Biomarker Activity (AID 2283063). Particulars: primary human foreskin fibroblasts; actives raise or lower the signal. The method, boiled down:
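ELISA read-out of MIG from primary human dermal fibroblasts 24 h post-dosing. Gain or loss of signal fitted bidirectionally, DMSO as baseline.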

Read-out in assay [3]: Matrix Metallopeptidase 1 (MMP1), MMP1 (gene 4312)
The experiment in a line: BSK_hDFCGF_MMP1: BioMAP Diversity Plus: hDFCGF Assay for Matrix Metallopeptidase 1 (MMP1) Biomarker Activity (AID 2283064). The settings on record: primary human foreskin fibroblasts; actives raise or lower the signal. The method, boiled down: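 ELISA read-out of MMP1 from human foreskin fibroblasts (primary skin cells), 24 h post-dose. Gain or loss of signal was fitted bidirectionally versus DMSO negative control; cytotoxicity was checked by SRB in parallel cultures.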

Read-out in assay [4]: Plasminogen activator inhibitor-1 (PAI1), SERPINE1 (gene 5054)
The experiment in a line: BSK_hDFCGF_PAI1: BioMAP Diversity Plus: hDFCGF Assay for Plasminogen activator inhibitor-1 (PAI1) Biomarker Activity (AID 2283066). Particulars: primary human foreskin fibroblasts; actives raise or lower the signal. The method, boiled down: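 PAI-1 levels in human dermal foreskin fibroblasts were quantified by ELISA 24 h after dosing, with gain or loss analysed against DMSO. Overt cytotoxicity was checked by sulforhodamine B total-protein staining in parallel cultures.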

Read-out in assay [5]: Intercellular Adhesion Molecule 1 (ICAM1), ICAM1 (gene 3383)
As to the kind of experiment: BSK_KF3CT_ICAM1: BioMAP Diversity Plus: KF3CT Assay for Intercellular Adhesion Molecule 1 (ICAM1) Biomarker Activity (AID 2283067). The settings on record: primary human keratinocytes with fibroblasts; actives raise or lower the signal. The method in brief:
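Human keratinocyte plus foreskin fibroblast primary co-culture was exposed to chemical for 24 h. ICAM-1 was then quantified by ELISA, and the data were fit bidirectionally against DMSO as the negative control and baseline.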

Read-out in assay [6]: Interferon-gamma inducible Protein 10 (IP10), CXCL10 (gene 3627)
As to the kind of experiment: BSK_KF3CT_IP10: BioMAP Diversity Plus: KF3CT Assay for Interferon-gamma inducible Protein 10 (IP10) Biomarker Activity (AID 2283068). The settings on record: primary human keratinocytes with fibroblasts; actives raise or lower the signal. The method, boiled down: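 In a primary skin co-culture of keratinocytes and fibroblasts, IP-10 is quantified by ELISA at 24 h after dosing. SRB staining of parallel wells monitors overt toxicity. Curves are fitted both directions against DMSO.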

Assay [7] in a line: BSK_KF3CT_SRB: Viability Assessment in the BioMAP Diversity Plus: KF3CT Assay (AID 2283069).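 Also: read 24 h after compound addition.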 The settings on record: primary human keratinocytes with fibroblasts. The method, boiled down: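 SRB read-out at 560 nm (0.1% stain, TCA-fixed cells) gauges overt cytotoxicity in a human skin keratinocyte–fibroblast co-culture 24 h post-dosing. Signal change was fitted bidirectionally relative to DMSO control.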

Read-out in assay [8]: Interleukin-1 alpha (IL1a), IL1A (gene 3552)
The experiment in a line: BSK_KF3CT_IL1a: BioMAP Diversity Plus: KF3CT Assay for Interleukin-1 alpha (IL1a) Biomarker Activity (AID 2283070). The settings on record: primary human keratinocytes with fibroblasts; actives raise or lower the signal. The method, boiled down:
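Primary skin co-culture (keratinocytes, foreskin fibroblasts), 24 h exposure; ELISA for IL-1a; bidirectional curve fit vs DMSO.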

Read-out in assay [9]: TIMP metallopeptidase inhibitor 2 (TIMP2), TIMP2 (gene 7077)
The experiment in a line: BSK_KF3CT_TIMP2: BioMAP Diversity Plus: KF3CT Assay for TIMP metallopeptidase inhibitor 2 (TIMP2) Biomarker Activity (AID 2283071). The settings on record: primary human keratinocytes with fibroblasts; actives raise or lower the signal. The method, boiled down: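 TIMP-2 measured by ELISA at 24 h in human keratinocyte/fibroblast primary co-cultures exposed to chemicals. Both increases and decreases were fitted against DMSO. Parallel cultures were stained with SRB for total protein as an overt-cytotoxicity check.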

Read-out in assay [10]: Transforming growth factor beta 1 (TGFb1), TGFB1 (gene 7040)
The experiment in a line: BSK_KF3CT_TGFb1: BioMAP Diversity Plus: KF3CT Assay for Transforming growth factor beta 1 (TGFb1) Biomarker Activity (AID 2283072). Particulars: primary human keratinocytes with fibroblasts; actives raise or lower the signal. The method in brief:
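ELISA quantifies TGF-b1 at 24 h post-dose in a primary human skin co-culture of keratinocytes and fibroblasts, with gain or loss judged against DMSO. Parallel SRB total-protein staining flags overt cytotoxicity.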

Read-out in assay [11]: C-C motif chemokine 2 (Homo sapiens) (UniProt P13500)
The experiment in a line: BSK_KF3CT_MCP1: BioMAP Diversity Plus: KF3CT Assay for Monocyte Chemoattractant Protein 1 (MCP1/CCL2) Biomarker Activity (AID 2283073). The settings on record: primary human keratinocytes with fibroblasts; actives raise or lower the signal. The method in brief:
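Human keratinocyte plus foreskin fibroblast primary co-culture exposed to chemical for 24 h. MCP-1 levels measured by ELISA. Bidirectional curve fitting relative to DMSO negative control as baseline.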

Read-out in assay [12]: Matrix Metallopeptidase 9 (MMP9), MMP9 (gene 4318)
As to the kind of experiment: BSK_KF3CT_MMP9: BioMAP Diversity Plus: KF3CT Assay for Matrix Metallopeptidase 9 (MMP9) Biomarker Activity (AID 2283074).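 As to AC50: MMP9 protein level quantified by ELISA in the co-culture.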 Particulars: primary human keratinocytes with fibroblasts; actives raise or lower the signal. The method in brief: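 ELISA read-out of MMP-9 at 24 h post-dosing in a co-culture of human skin keratinocytes and foreskin fibroblasts. Gain or loss of signal was fitted in both directions against DMSO.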

Read-out in assay [13]: urokinase plasminogen activator (uPA), PLAU (gene 5328)
The experiment in a line: BSK_KF3CT_uPA: BioMAP Diversity Plus: KF3CT Assay for urokinase plasminogen activator (uPA) Biomarker Activity (AID 2283075). Particulars: primary human keratinocytes with fibroblasts; actives raise or lower the signal. The method in brief:
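Skin co-culture (keratinocytes + foreskin fibroblasts), human primary; 24 h post-dose; uPA by ELISA; gain/loss fit vs DMSO baseline.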

Read-out in assay [14]: CD40, CD40 (gene 958)
As to the kind of experiment: BSK_LPS_CD40: BioMAP Diversity Plus: LPS Assay for CD40 Biomarker Activity (AID 2283076). Particulars: primary human HUVEC with PBMC; actives raise or lower the signal. The method in brief:
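Primary human umbilical vein endothelial cells co-cultured with peripheral blood mononuclear cells, LPS-stimulated, were dosed with chemical and read 24 h later. CD40 levels were measured by ELISA and fitted bidirectionally against DMSO as negative control and baseline.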

Read-out in assay [15]: E-selectin (Homo sapiens) (UniProt P16581)
The experiment in a line: BSK_LPS_Eselectin: BioMAP Diversity Plus: LPS Assay for Eselectin Biomarker Activity (AID 2283077). The settings on record: primary human HUVEC with PBMC; actives raise or lower the signal. The method, boiled down:
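Human umbilical vein endothelial cells co-cultured with peripheral blood mononuclear cells under LPS stimulation; E-selectin measured by ELISA 24 h after chemical dosing. Activity fitted bidirectionally against DMSO as negative control and baseline.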

Read-out in assay [16]: Interleukin-8 (IL8), CXCL8 (gene 3576)
As to the kind of experiment: BSK_LPS_IL8: BioMAP Diversity Plus: LPS Assay for Interleukin-8 (IL8) Biomarker Activity (AID 2283078). Particulars: primary human HUVEC with PBMC; actives raise or lower the signal. The method in brief: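 Human umbilical vein endothelial cells co-cultured with PBMC were stimulated with LPS; IL-8 levels were measured by ELISA 24 h after chemical dosing. Activity was fitted bidirectionally against DMSO as negative control and baseline.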

A short description of assay [17]: BSK_LPS_SRB: Viability Assessment in the BioMAP Diversity Plus: LPS Assay (AID 2283079).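 Also: total protein by sulforhodamine B absorbance as a cytotoxicity measure; measured one day after compound addition.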 Particulars: primary human HUVEC with PBMC. The method in brief: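 Human umbilical vein endothelial cells co-cultured with PBMC (LPS system) were dosed for 24 h. Total protein was stained with 0.1% sulforhodamine B after 10% TCA fixation, read at 560 nm, and fitted bidirectionally against DMSO baseline.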

Read-out in assay [18]: Interleukin-1 alpha (IL1a), IL1A (gene 3552)
As to the kind of experiment: BSK_LPS_IL1a: BioMAP Diversity Plus: LPS Assay for Interleukin-1 alpha (IL1a) Biomarker Activity (AID 2283080). Particulars: primary human HUVEC with PBMC; actives raise or lower the signal. The method in brief:
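Human umbilical vein endothelial cells co-cultured with peripheral blood mononuclear cells were LPS-stimulated and exposed to test chemicals for 24 h. IL-1 alpha was quantified by ELISA, with bidirectional curve fitting against DMSO as the negative control and baseline.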

Read-out in assay [19]: Monocyte Chemoattractant Protein-1 (MCP1), CCL2 (gene 6347)
As to the kind of experiment: BSK_LPS_MCP1: BioMAP Diversity Plus: LPS Assay for Monocyte Chemoattractant Protein-1 (MCP1) Biomarker Activity (AID 2283081).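 As to AC50: co-culture stimulated with LPS; secreted MCP-1 protein quantified by ELISA in culture supernatant.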 Particulars: primary human HUVEC with PBMC; actives raise or lower the signal. The method in brief:
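HUVEC plus PBMC co-culture (human primary cells, LPS system) exposed to test chemical for 24 h; MCP-1 measured by ELISA. Bidirectional curve fitting against DMSO baseline; parallel SRB total-protein staining flags overt cytotoxicity.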

Read-out in assay [20]: Vascular cell adhesion molecule 1 (VCAM1), VCAM1 (gene 7412)
As to the kind of experiment: BSK_hDFCGF_VCAM1: BioMAP Diversity Plus: hDFCGF Assay for Vascular cell adhesion molecule 1 (VCAM1) Biomarker Activity (AID 2283065).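 Also: VCAM-1 protein level quantified by ELISA after 24 h chemical exposure.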 Particulars: primary human foreskin fibroblasts; actives raise or lower the signal. The method in brief: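 Primary human foreskin fibroblasts (hDFCGF system) were dosed with chemical and VCAM-1 was measured by ELISA 24 h later. Bidirectional curve fitting used DMSO as negative control and activity baseline.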

Calls of active or inactive are those of the source. The calls were made as follows: active = hit-call score of the fitted dose curve at least 0.9, where 1 is the maximum; inactive = score below 0.9.

Chain of E-selectin (Homo sapiens) (P16581 whole entry, looked up): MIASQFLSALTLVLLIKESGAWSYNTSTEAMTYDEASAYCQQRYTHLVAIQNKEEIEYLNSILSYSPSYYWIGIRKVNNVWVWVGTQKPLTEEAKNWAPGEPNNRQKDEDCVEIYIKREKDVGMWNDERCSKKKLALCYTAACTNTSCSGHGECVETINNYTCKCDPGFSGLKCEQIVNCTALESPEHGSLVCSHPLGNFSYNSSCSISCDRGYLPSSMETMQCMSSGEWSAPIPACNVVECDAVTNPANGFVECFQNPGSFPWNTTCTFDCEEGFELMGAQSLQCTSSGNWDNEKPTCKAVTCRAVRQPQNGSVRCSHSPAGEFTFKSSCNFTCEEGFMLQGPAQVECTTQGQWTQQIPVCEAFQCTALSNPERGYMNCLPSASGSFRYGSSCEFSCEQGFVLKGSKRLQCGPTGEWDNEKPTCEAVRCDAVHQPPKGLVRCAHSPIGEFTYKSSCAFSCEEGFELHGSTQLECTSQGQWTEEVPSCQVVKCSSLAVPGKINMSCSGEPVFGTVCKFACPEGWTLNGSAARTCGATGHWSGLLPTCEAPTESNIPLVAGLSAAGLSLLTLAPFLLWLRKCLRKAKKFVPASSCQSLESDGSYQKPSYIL

On to `CC1=CC(=O)CC(C)(C)C1`, for which the result in [1], in assay [2], in [3], in assay [4], in assay [5] and in assay [6] was inactive. The result in [7], in assay [8], in [9], in assay [10], in [11] and in assay [12] was inactive. Besides, the result in assay [13], in [14], in assay [15], in assay [16], in [17] and in assay [18] was inactive. The result in [19] was inactive.
For `Cn1c(=O)cc(Oc2ccc(F)cc2F)c2cnc(NCC(C)(C)O)nc21`, the result in assay [1], in [2], in assay [4], in assay [5], in assay [6] and in assay [7] was inactive. The result in assay [8], in assay [9], in [10], in [11], in assay [13] and in [14] was inactive. Also, the result in assay [17] was inactive. Moreover, the AC50 in [3] is 1.12 µM (active); in assay [15], 3.35 µM (active); in [16] it was 2.9 µM (active); in assay [18] it was 3.97 µM (active); in assay [19] it was 3.88 µM (active).
For the compound `CCOc1cccc(-n2cc(C(=O)N3CCN(c4cc(C(=O)O)c5ccccc5c4)CC3)nc2-c2ccc(C)cc2)c1`, the AC50 in [1] was 13.3 µM (active); in assay [2], 26.3 µM (active); in assay [3], 16.5 µM (active); in assay [20], 12.9 µM (active); in assay [4] it was 6.1 µM (active); in [5], 30.5 µM (active). The AC50 is 29.2 µM (active) in assay [6]; 30.1 µM (active) in assay [8]; 14.4 µM (active) in assay [10]; 19.2 µM (active) in [11]; 19.7 µM (active) in assay [12]; 31.2 µM (active) in [13]. Further, the AC50 in assay [14] was 14.2 µM (active); in assay [16] it was 27.2 µM (active); in assay [17] it was 13.7 µM (active); in assay [18], 19.2 µM (active); in assay [19] it was 30.7 µM (active).
